From the supplement of paper PMC10849652
Targets with a hit are over-represented here; the source holds about 8,800 in all. About 0.5% of all pairs of compound and target were hits.

What was measured:
Assay in all cases: log2 fold change, soluble protein after heating vs DMSO (PISA); higher = thermal stabilisation; K562 lysate, 10 uM; active = over 0.2 and 3.5 SD of the protein, either way, in both replicates (recomputed)
[1] = compound: C=CC(=O)N1CCC[C@@H](n2nc(-c3ccc(Oc4ccccc4)cc3)c3c(N)ncnc32)C1 [ibrutinib]
In short: (§1)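 Values give the log-two fold change in thermal stability against solvent controls, from duplicates. Crude K562 extract at 1 mg/mL protein, made by dounce homogenisation in PBS pH 7.4 with 1 mM MgCl2, was treated with 10 μM compound for 30 min. After 3 min heating across 48°C-58°C, aliquots were pooled, adjusted to 0.5% NP-40 at 4°C and centrifuged at 21,000xg for 90 min. The supernatant was measured by TMTpro 16plex LC-MS/MS with channel sums equalised.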

[2] = compound: CC(=O)c1cnc2ccc(-c3cc(Cl)c(O)c(Cl)c3)nc2c1N[C@H]1CC[C@H](CN(C)C)CC1
In short: as §1

[3] = compound: CC(C)(C)Cn1c(N)nc2ccc(-c3[nH]c(C(C)(C)C)nc3-c3ccc(F)cc3)nc21 [ralimetinib]
In short: as §1

[4] = compound: CC(C)(O)CC(=O)NCCn1ccc2ncnc(Nc3ccc(Oc4cccc(C(F)(F)F)c4)c(Cl)c3)c21
In short: as §1

[5] = compound: CC(C)C1=C2N=C(C=C(N2N=C1)NCC3=CC=CC=C3)NCCCCCCN
In short: as §1

[6] = compound: CC1=C(C(CC(=O)N1)C2=CC=C(C=C2)C(F)(F)F)C(=O)NC3=C(C=C4C(=C3)C=NN4)F
In short: as §1

[7] = compound: CC1=C(C2=C(C=C1)C(=O)C3=CC=CC=C3N2CCCN)C
In short: as §1

[8] = compound: CC1=C(C=C(C=C1)NC(=O)C2=CC(=CC=C2)C(C)(C)C#N)NC3=CC4=C(C=C3)N=CN(C4=O)C
In short: as §1

[9] = compound: CC1=C(C=C(C=C1)NC(=O)C2=CC(=CC=C2)N(C)C)NC(=O)C3=CC=C(C=C3)O
In short: as §1

[10] = compound: CC1=CC=C(C=C1)SC2=C3C=C(SC3=CN=C2)C(=O)N
In short: as §1

[11] = compound: CCCS(=O)(=O)Nc1ccc(F)c(C(=O)c2c[nH]c3ncc(-c4ccc(Cl)cc4)cc23)c1F [vemurafenib]
In short: as §1

[12] = compound: CCCS(=O)(=O)Nc1ccc(F)c(C(=O)c2c[nH]c3ncc(Cl)cc23)c1F
In short: as §1

[13] = compound: CCN(CCCOc1ccc2c(Nc3cc(CC(=O)Nc4cccc(F)c4)[nH]n3)ncnc2c1)CCOP(=O)(O)O [barasertib]
In short: as §1

[14] = compound: CC[C@@H]1C(=O)N(C)c2cnc(Nc3ccc(C(=O)NC4CCN(C)CC4)cc3OC)nc2N1C1CCCC1
In short: as §1

[15] = compound: CC[C@@H]1C(=O)N(C)c2cnc(Nc3ccc(C(=O)N[C@H]4CC[C@H](N5CCN(CC6CC6)CC5)CC4)cc3OC)nc2N1C(C)C [volasertib]
In short: as §1

[16] = compound: CCn1c(C(=O)N(C2CC2)C2CC2)cc2c3c(ncn3C)c(Nc3cc(C)n(C)n3)nc21
In short: as §1

[17] = compound: CCn1cc(-c2ccnc3[nH]c(-c4cccc(CN(C)C)c4)cc23)c(-c2ccc(NC(=O)N(C)C)cc2)n1
In short: as §1

[18] = compound: CN1CCC(CNc2ccc3ncc(-c4cccc(OC(F)(F)F)c4)n3n2)CC1
In short: as §1

[19] = compound: CN1CCN(CCOc2cc(OC3CCOCC3)c3c(Nc4c(Cl)ccc5c4OCO5)ncnc3c2)CC1 [saracatinib]
In short: as §1

[20] = compound: CN1CCN(c2nc(C3=C(c4c[nH]c5ccccc45)C(=O)NC3=O)c3ccccc3n2)CC1 [sotrastaurin]
In short: as §1

Measured: log2 fold change

MAPK6 (UniProt Q16659)
inactive: [1] 0.07 | [2] 0.025 | [3] 0.004 | [4] -0.05 | [5] 0.012 | [6] 0 | [7] 0 | [8] -0.006 | [9] 0.029 | [10] 0.021 | [11] 0.006 | [12] 0.001 | [13] 0.047 | [14] 0.034 | [15] -0.001 | [16] -0.029 | [18] -0.02 | [19] -0.014 | [20] 0.014
active: [17] 0.221

MCCC1 (UniProt Q96RQ3)
inactive: [1] 0.034 | [2] -0.033 | [3] 0.022 | [4] -0.042 | [5] -0.014 | [6] -0.028 | [7] 0.026 | [8] -0.006 | [9] -0.004 | [10] 0.013 | [11] 0.065 | [12] 0.009 | [13] 0.015 | [14] 0.005 | [15] -0.034 | [16] -0.025 | [17] 0.139 | [18] -0.059 | [19] 0.028 | [20] 0.054

MRPL12 (UniProt P52815)
inactive: [1] 0.082 | [2] -0.05 | [3] 0.006 | [4] -0.013 | [5] -0.029 | [6] -0.042 | [7] 0 | [8] 0.026 | [9] 0.012 | [10] 0.076 | [11] 0.01 | [12] -0.026 | [13] 0.181 | [14] 0.036 | [15] 0.103 | [16] -0.019 | [18] -0.032 | [19] 0.004 | [20] 0.015
active: [17] -0.412

L3HYPDH (UniProt Q96EM0)
Sequence of UniProt Q96EM0 (Q96EM0 whole entry, looked up): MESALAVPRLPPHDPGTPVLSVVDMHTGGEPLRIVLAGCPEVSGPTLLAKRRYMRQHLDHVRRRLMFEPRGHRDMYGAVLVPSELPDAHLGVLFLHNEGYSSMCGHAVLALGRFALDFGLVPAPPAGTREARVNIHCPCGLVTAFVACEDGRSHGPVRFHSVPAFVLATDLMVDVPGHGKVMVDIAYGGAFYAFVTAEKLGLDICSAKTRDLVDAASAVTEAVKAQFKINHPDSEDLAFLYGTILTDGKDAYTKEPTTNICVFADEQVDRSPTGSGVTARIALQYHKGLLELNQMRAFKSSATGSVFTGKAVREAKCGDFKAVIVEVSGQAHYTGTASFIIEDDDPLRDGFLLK
inactive: [1] -0.004 | [2] 0.039 | [3] -0.021 | [4] -0.004 | [5] 0.004 | [6] -0.044 | [7] -0.001 | [8] 0.032 | [9] 0.018 | [10] -0.024 | [11] 0.04 | [12] 0.033 | [13] 0.015 | [14] 0.002 | [15] -0.017 | [16] 0.011 | [17] 0.01 | [18] 0.012 | [19] -0.027 | [20] -0.008

MARK1 (UniProt Q9P0L2)
inactive: [1] -0.006 | [2] -0.054 | [3] 0.078 | [4] 0.046 | [5] 0.021 | [6] 0.011 | [7] 0.021 | [8] 0.07 | [9] 0.04 | [10] 0.007 | [11] -0.006 | [12] 0.064 | [13] -0.038 | [14] -0.045 | [15] -0.019 | [16] -0.018 | [17] -0.06 | [18] -0.241 | [19] 0.021 | [20] -0.17

MLH1 (UniProt P40692)
Sequence of UniProt P40692 (P40692 whole entry, looked up): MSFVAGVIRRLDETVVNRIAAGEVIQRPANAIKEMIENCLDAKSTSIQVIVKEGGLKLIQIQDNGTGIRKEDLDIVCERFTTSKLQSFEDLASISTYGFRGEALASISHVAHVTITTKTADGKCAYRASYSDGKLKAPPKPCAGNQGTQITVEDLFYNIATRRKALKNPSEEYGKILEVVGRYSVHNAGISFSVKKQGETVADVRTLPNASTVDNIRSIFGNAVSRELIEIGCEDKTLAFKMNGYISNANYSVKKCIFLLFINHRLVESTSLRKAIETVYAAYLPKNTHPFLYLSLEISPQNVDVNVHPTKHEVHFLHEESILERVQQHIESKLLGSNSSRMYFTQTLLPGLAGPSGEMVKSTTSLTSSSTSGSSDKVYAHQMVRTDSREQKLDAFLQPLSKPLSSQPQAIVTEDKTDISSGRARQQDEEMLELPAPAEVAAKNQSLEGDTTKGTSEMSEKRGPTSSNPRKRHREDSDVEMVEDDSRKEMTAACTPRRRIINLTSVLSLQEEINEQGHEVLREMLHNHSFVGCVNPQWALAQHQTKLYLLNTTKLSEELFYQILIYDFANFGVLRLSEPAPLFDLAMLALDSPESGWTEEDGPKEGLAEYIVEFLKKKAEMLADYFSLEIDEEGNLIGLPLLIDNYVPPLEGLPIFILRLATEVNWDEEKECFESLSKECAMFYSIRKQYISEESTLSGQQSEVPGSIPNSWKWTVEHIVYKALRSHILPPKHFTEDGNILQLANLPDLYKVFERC
inactive: [1] 0.01 | [2] -0.009 | [3] 0.02 | [4] -0.035 | [5] -0.018 | [6] 0.017 | [7] -0.055 | [8] 0.014 | [9] -0.006 | [10] 0.03 | [11] 0.042 | [12] -0.039 | [13] 0.014 | [14] 0.013 | [15] -0.002 | [16] 0.014 | [17] -0.029 | [18] -0.023 | [19] 0.051 | [20] 0.02

MAPKAPK5 (UniProt Q8IW41)
inactive: [1] -0.001 | [2] -0.008 | [3] -0.024 | [4] -0.012 | [5] 0 | [6] -0.057 | [7] -0.01 | [8] 0.034 | [9] 0.048 | [10] -0.066 | [11] -0.111 | [12] -0.11 | [13] -0.013 | [14] -0.009 | [15] -0.052 | [16] 0.031 | [17] 0.017 | [18] -0.02 | [19] -0.009 | [20] -0.068

KPNA2 (UniProt P52292)
inactive: [1] -0.044 | [2] -0.011 | [3] -0.001 | [4] -0.023 | [5] 0.009 | [6] -0.01 | [7] -0.027 | [8] -0.032 | [9] 0.051 | [10] 0.041 | [11] 0.001 | [12] 0 | [13] 0.05 | [14] -0.037 | [15] -0.051 | [16] 0.004 | [17] -0.033 | [18] -0.041 | [19] 0.005 | [20] 0.038

MMS19 isoform 8 (UniProt Q96T76)
inactive: [1] -0.023 | [2] -0.011 | [3] 0.022 | [4] -0.02 | [5] -0.041 | [6] 0.006 | [7] -0.018 | [8] 0.013 | [9] 0.055 | [10] 0.004 | [11] 0.064 | [12] 0.006 | [13] 0.029 | [14] -0.061 | [15] -0.114 | [16] 0.002 | [17] -0.005 | [18] -0.051 | [19] 0 | [20] 0.026

KNSTRN (UniProt Q9Y448)
inactive: [1] -0.017 | [2] 0.018 | [3] 0.027 | [4] 0.081 | [5] -0.008 | [6] 0.022 | [7] -0.023 | [8] -0.032 | [9] 0 | [10] 0.002 | [11] -0.012 | [12] 0.021 | [13] 0.022 | [14] 0.01 | [15] 0.004 | [16] 0.086 | [17] 0.063 | [18] -0.095 | [19] 0.009 | [20] -0.03

MPI (UniProt P34949)
Sequence of UniProt P34949 (P34949 whole entry, looked up): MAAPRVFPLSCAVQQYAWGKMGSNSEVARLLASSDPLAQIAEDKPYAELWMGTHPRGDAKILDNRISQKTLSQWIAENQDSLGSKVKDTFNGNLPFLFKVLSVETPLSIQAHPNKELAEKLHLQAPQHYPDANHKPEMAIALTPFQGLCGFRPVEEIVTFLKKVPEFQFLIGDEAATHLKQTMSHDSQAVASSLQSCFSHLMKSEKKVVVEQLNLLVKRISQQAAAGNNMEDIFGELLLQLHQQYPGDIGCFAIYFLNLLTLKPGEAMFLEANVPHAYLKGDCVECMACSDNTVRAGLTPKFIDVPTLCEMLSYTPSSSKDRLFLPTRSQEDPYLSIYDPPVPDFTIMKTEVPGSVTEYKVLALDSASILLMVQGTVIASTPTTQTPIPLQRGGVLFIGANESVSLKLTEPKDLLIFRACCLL
inactive: [1] 0.029 | [2] 0.031 | [3] -0.06 | [4] 0.009 | [5] -0.039 | [6] -0.004 | [7] -0.051 | [8] 0.055 | [9] -0.012 | [10] -0.013 | [11] 0.013 | [12] 0.007 | [13] 0.008 | [14] 0.014 | [15] -0.02 | [16] -0.011 | [17] 0.149 | [18] -0.067 | [19] -0.028 | [20] 0.025

LZTS1 (UniProt Q9Y250)
Sequence of UniProt Q9Y250 (Q9Y250 whole entry, looked up): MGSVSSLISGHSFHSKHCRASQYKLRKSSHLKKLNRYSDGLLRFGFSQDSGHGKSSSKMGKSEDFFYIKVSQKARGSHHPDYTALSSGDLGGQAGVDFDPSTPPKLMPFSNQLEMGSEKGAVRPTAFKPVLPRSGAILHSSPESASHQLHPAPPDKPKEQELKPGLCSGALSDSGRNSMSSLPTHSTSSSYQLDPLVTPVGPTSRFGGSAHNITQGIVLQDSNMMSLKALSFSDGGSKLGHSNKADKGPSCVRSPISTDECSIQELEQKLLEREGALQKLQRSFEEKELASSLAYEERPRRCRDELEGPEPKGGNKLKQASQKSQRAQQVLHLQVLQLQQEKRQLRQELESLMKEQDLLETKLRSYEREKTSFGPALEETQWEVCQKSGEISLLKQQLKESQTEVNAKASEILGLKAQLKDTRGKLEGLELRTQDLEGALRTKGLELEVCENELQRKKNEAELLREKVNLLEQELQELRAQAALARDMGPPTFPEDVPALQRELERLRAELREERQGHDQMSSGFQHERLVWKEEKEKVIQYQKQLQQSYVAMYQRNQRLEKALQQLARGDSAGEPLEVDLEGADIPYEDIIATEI
inactive: [1] 0.104 | [2] -0.008 | [3] 0.049 | [4] -0.176 | [5] 0.116 | [6] -0.028 | [7] -0.233 | [8] 0.705 | [9] -0.111 | [10] -0.007 | [11] -0.047 | [12] -0.034 | [13] 0.218 | [14] 0.042 | [15] 0.074 | [16] -0.53 | [17] 0.493 | [18] -0.132 | [19] 0 | [20] -0.116

KIF14 (UniProt Q15058)
Sequence of UniProt Q15058 (Q15058 whole entry, looked up): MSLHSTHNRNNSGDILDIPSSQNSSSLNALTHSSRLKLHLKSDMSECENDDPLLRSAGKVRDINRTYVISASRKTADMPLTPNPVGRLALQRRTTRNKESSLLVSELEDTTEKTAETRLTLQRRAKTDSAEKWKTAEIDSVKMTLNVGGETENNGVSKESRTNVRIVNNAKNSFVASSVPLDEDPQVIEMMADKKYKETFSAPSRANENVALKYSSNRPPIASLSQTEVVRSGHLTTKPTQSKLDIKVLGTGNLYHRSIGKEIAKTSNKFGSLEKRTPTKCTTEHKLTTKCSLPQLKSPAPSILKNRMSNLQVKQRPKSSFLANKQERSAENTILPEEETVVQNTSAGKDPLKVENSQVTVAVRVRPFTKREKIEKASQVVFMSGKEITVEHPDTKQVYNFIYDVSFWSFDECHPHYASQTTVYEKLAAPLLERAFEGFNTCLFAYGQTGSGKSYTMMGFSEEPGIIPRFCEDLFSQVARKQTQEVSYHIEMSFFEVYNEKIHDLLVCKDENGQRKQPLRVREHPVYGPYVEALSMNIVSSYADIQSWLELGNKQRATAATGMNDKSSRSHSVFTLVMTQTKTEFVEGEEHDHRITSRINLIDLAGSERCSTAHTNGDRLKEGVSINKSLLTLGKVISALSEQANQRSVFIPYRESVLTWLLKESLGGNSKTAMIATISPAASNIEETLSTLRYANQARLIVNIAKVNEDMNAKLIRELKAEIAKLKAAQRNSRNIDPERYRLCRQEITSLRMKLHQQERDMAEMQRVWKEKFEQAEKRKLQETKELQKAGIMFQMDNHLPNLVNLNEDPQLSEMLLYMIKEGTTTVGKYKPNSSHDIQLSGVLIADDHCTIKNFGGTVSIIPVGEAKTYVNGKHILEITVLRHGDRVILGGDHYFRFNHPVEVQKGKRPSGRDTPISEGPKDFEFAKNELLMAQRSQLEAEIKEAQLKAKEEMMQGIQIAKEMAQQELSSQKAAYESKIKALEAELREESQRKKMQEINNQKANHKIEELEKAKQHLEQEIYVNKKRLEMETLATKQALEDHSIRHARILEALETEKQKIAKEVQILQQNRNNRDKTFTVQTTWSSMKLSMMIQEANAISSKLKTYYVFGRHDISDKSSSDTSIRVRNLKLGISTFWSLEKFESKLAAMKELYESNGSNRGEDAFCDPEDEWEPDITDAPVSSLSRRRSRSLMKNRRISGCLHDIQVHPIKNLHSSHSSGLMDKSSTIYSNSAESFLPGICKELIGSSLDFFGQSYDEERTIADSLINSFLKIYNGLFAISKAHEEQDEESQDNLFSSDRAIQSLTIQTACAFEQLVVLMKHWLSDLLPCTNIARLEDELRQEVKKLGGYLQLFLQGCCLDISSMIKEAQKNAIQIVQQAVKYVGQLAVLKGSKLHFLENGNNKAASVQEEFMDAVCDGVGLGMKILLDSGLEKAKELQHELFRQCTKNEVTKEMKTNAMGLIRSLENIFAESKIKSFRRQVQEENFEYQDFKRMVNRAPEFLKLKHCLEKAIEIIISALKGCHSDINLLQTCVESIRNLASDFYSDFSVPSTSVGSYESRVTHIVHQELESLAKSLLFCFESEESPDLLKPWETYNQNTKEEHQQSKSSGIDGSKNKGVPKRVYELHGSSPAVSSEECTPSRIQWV
inactive: [1] 0.086 | [2] 0.024 | [3] 0.002 | [4] 0.003 | [5] 0.017 | [6] 0.002 | [7] -0.011 | [8] 0.007 | [9] 0.041 | [10] -0.012 | [11] 0.027 | [12] 0.021 | [13] 0.143 | [14] 0.052 | [15] -0.071 | [16] -0.005 | [17] -0.046 | [18] 0.05 | [19] 0.016 | [20] 0.01

LAS1L (UniProt Q9Y4W2)
Sequence of UniProt Q9Y4W2 (Q9Y4W2 whole entry, looked up): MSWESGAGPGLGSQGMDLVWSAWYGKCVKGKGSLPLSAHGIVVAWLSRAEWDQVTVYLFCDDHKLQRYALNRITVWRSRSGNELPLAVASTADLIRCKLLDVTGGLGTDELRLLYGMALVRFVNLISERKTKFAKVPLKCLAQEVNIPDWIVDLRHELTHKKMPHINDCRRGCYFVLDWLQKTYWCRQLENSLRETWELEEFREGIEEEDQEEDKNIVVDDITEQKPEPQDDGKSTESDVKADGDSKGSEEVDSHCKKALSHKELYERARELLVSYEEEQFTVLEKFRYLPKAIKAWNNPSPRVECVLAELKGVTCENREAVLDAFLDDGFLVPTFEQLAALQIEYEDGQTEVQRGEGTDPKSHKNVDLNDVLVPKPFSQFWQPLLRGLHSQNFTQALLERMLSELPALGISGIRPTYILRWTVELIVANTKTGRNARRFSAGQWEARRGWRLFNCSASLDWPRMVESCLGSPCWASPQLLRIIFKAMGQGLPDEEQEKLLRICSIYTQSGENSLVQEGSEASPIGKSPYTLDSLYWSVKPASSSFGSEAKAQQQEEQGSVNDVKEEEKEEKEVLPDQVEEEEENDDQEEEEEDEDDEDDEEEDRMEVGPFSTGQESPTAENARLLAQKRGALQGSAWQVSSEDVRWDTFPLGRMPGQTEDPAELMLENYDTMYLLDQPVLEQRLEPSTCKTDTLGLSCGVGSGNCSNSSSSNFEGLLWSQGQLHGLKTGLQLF
inactive: [1] -0.016 | [2] 0.017 | [3] 0.043 | [4] -0.017 | [5] 0.042 | [6] 0.035 | [7] -0.061 | [8] -0.006 | [9] 0.037 | [10] 0.035 | [11] -0.027 | [12] 0.007 | [13] -0.003 | [14] -0.051 | [15] -0.069 | [16] 0.009 | [17] -0.055 | [18] 0.099 | [19] -0.031 | [20] 0.049

LDAH isoform 2 (UniProt Q9H6V9)
inactive: [1] 0.015 | [2] 0.021 | [3] 0.029 | [4] 0.097 | [5] -0.018 | [6] 0.006 | [7] 0.029 | [8] 0.007 | [9] 0 | [10] 0.014 | [11] 0.077 | [12] 0.125 | [13] 0.018 | [14] 0.003 | [15] -0.036 | [16] -0.004 | [17] -0.013 | [18] -0.018 | [19] 0.016 | [20] -0.01

MAP2K1 (UniProt Q02750)
Sequence of UniProt Q02750 (Q02750 whole entry, looked up): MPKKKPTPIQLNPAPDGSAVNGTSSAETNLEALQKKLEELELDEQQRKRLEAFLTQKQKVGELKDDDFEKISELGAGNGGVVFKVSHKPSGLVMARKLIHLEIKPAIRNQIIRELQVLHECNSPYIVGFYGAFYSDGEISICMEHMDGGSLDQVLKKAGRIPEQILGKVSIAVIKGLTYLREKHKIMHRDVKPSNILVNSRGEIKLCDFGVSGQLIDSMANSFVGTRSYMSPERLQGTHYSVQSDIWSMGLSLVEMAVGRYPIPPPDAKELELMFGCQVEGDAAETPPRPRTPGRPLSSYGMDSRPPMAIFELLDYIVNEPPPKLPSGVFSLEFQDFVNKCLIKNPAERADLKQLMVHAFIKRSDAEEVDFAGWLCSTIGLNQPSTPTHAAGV
active: [2] 0.519
inactive: [1] 0.204 | [3] -0.021 | [4] 0.075 | [5] 0 | [6] -0.024 | [7] -0.04 | [8] 0.007 | [9] -0.012 | [10] -0.004 | [11] 0.056 | [12] 0.194 | [13] 0.022 | [14] -0.043 | [15] -0.051 | [16] -0.057 | [17] 0.281 | [18] -0.041 | [19] 0.032 | [20] 0.015
